Measurements published in PubChem BioAssay (NCI).
This is part of a sample that, as a whole, favours compounds with a hit. Of some 83,000 tested, about 20% had one in any assay.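 Single-dose data. Exposure time 48 hours. Values below 10 considered active.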 A number with no mark means an inactive call. The source made the active and inactive calls.

What was measured:
Experiment in all cases: NCI-60 one-dose screen, 48 h (100 = growth as untreated, 0 = no growth, -100 = all killed)
Settings in all cases: 10 µM unless noted
NCI-H23 lung = system: NCI-H23 lung
NCI-H226 lung = system: NCI-H226 lung
HOP-62 NSCLC = system: HOP-62 NSCLC
NCI-H460 lung = system: NCI-H460 lung
HOP-92 NSCLC = system: HOP-92 NSCLC
NCI-H522 lung = system: NCI-H522 lung
A549/ATCC NSCLC = system: A549/ATCC NSCLC
786-0 renal = system: 786-0 renal
COLO 205 colon = system: COLO 205 colon
DU-145 prostate = system: DU-145 prostate
K-562 leukemia = system: K-562 leukemia
MALME-3M melanoma = system: MALME-3M melanoma
MDA-MB-231 breast = system: MDA-MB-231 breast
RXF 393 renal = system: RXF 393 renal
SF-268 CNS = system: SF-268 CNS
SF-295 CNS = system: SF-295 CNS
SF-539 CNS = system: SF-539 CNS
UACC-257 melanoma = system: UACC-257 melanoma
M14 melanoma = system: M14 melanoma

SMILES | growth (NCI-H23 lung) | growth (NCI-H226 lung) | growth (HOP-62 NSCLC) | growth (NCI-H460 lung) | growth (HOP-92 NSCLC) | growth (NCI-H522 lung) | growth (A549/ATCC NSCLC) | growth (786-0 renal) | growth (COLO 205 colon) | growth (DU-145 prostate) | growth (K-562 leukemia) | growth (MALME-3M melanoma) | growth (MDA-MB-231 breast) | growth (RXF 393 renal) | growth (SF-268 CNS) | growth (SF-295 CNS) | growth (SF-539 CNS) | growth (UACC-257 melanoma) | growth (M14 melanoma)
CC1=CCC[C@@H]2C1(C)CC[C@H](C)[C@@]2(C)CC1=CC(=O)C(SC(C)(C)C)=CC1=O (stereo partly specified) | 81.2% | 84.7% | 97.8% | 83.5% | 75.2% | 62.9% | 73.3% | 82.4% | 100% | 77.6% | 57.8% | 82.3% | 78.3% | 74.5% | 85.3% | 85.1% | 89.9% | 90.3% | 88.9%
CC[C@@H](c1ccc2cc(OC)ccc2c1)C(C)(C)C(=O)F | 93.4% | 103% | 90.8% | 106% | 95.1% | 104% | 92.5% | 109% | 90.2% | 104% | 104% | 97.1% | 106% | 98.6% | 113% | 98.7% | 103% | -0.544% (active) | 99.2%
O=C(O)c1cccc(N/C=C/C(=O)c2cc3cc(Br)ccc3oc2=O)c1 | 98.1% | 94.6% | 93.7% | 97% | 103% | 91.8% | 92.4% | 99.4% | 110% | 108% | 119% | 104% | 93.6% | 107% | 90.4% | 104% | 96% | 99.2% | 94.2%
C#Cc1cccc(Nc2nc3ccc([N+](=O)[O-])cc3nc2Nc2cccc(C#C)c2)c1 | -54.6% (active) | -42.3% (active) | -94.7% (active) | -57.6% (active) | -24.9% (active) | -64% (active) | -45.7% (active) | -56.7% (active) | -87.3% (active) | -52.4% (active) | -57.5% (active) | -29.5% (active) | -57% (active) | -56.4% (active) | -51.4% (active) | -69.4% (active) | -77.4% (active) | -70.1% (active) | -82% (active)
CN1CCN(c2ccc3c(c2)nc(NNC(=O)c2cnccn2)c2cccn23)CC1 | 34.1% | 38% | 25.1% | 9.73% (active) | 65.5% | 15.7% | 21.9% | 17.6% | 3.54% (active) | 27.3% | 14.5% | 36.9% | 34.1% | 48.6% | 25.9% | 10.4% | 15.2% | 46.6% | 18.2%
O=C1NC(=C(Cl)Cl)/C(=N/S(=O)(=O)N2CCCCC2)N1 | 53.9% | 89.5% | 62.1% | 94.2% | -81.8% (active) | -82.3% (active) | 93.4% | 2.47% (active) | -84.5% (active) | 101% | -51.6% (active) | -73.6% (active) | -6.69% (active) | -39.8% (active) | 28.3% | 110% | 11.8% | 39.3% | 37.9%
CC12CCC(/C(=C/NNc3ccc([N+](=O)[O-])cc3[N+](=O)[O-])C1=O)C2(C)C (stereo unspecified) | 78.1% | 87.1% | 100% | 45.1% | 79.7% | 36.2% | 77.9% | 96.4% | 91.4% | 4.67% (active) | 77.9% | 128% | 66.1% | 64.6% | 77.8% | 85.2% | 102% | 64.4% | 65.5%
O=c1[nH]cnc2c1C(c1ccc(Br)cc1)c1sc3c(F)cccc3c1O2 (stereo unspecified) | 92.8% | 92.2% |  | 94.7% | 49.2% | 88.1% | 96.3% | 105% | 102% | 100% | 94.6% | 96.1% | 94.5% | 101% | 91.9% | 97.9% | 96.4% | 106% | 101%
